# Only some compounds are listed: those with a hit (about 10% of all), similar ones and a draw of the others.
# KB-V1 cytotox: kills drug-selected multidrug resistant KB-V1 cells | KB-V1 MDR cells viability, CellTiter-Glo, 72 h | Potency, µM (top dose mostly 46.1 µM), actives largely listed as cytotoxic | AID 1347076 | 400,000 tested, 3.4% active; note: % is set by controls: 0 for no effect and ±100 for the full control effect; nearly all actives have a fitted effect of over 60% in size
#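 Cells of the MDR subline KB-V1 are plated, dosed with compound at multiple concentrations, and incubated 72 h at 37 degrees C; CellTiter-Glo is then added and luminescence read after 10 min.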
# RORg inh: ROR gamma (mouse) transcription inhibition; 310,000 tested, 5.4% active; Drosophila S2 Gal4-RORgamma UAS-luciferase reporter, 20 h; Potency, µM (highest dose often 53.6 µM), for the others: top-dose activity change, negative = inhibition, actives largely listed as inhibitors; P51450; note: % is set by controls: 0 for no effect and ±100 for the full control effect; nearly all actives have a fitted effect of over 60% in size
# Target sequence (P51450 whole entry, looked up, the tested form may be a part): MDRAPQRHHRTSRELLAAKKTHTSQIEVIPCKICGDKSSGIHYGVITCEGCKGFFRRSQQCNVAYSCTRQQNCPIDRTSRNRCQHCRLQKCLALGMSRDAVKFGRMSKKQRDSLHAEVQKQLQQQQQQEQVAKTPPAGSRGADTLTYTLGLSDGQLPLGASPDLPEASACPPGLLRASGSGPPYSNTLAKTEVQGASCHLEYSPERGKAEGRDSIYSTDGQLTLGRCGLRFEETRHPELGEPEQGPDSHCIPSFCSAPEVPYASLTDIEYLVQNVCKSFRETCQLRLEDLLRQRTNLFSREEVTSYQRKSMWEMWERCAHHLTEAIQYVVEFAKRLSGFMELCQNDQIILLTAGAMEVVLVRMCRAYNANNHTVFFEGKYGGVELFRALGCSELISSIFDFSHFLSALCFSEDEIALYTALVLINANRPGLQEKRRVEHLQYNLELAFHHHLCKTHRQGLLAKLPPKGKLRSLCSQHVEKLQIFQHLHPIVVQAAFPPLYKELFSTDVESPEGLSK
#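 Drosophila Schneider cells stably carrying a metallothionein-driven Gal4 DBD–ROR gamma fusion and a UAS-Photinus luciferase reporter were exposed to compound for 1 hr, then induced with copper sulfate (700 uM final) for 20 hr at ambient temperature before luminescence reading.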
# SW480 rereplic: DNA re-replication induction in SW480 cells; 340,000 tested, 1.8% active; SW480 DNA re-replication, Hoechst DNA content imaging, 48 h; Potency, µM (highest dose often 46.1 µM), inactives show at the top dose re-replication activation, usual class: activators; note: % of control where 0% means no effect; nearly all actives have a fitted effect of over 55% in size
#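 First, 250 cells per well were seeded. Next, compound or vehicle (23 nL) was pinned in, plates sat 48 hr at 37 C. Finally Hoechst was added for 40 min before fluorescence scanning.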
# KB-3-1 cytotox: kills parental KB-3-1 adenocarcinoma cells; KB-3-1 viability, CellTiter-Glo ATP luminescence, 72 h; Potency, µM (series often up to 46.1 µM), most hits filed as cytotoxic; 400,000 tested, 1.4% active; AID 1347075; note: % is set by controls: 0 for no effect and ±100 for the full control effect; nearly all actives have a fitted effect of over 60% in size
#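 Screening of KB-3-1 cells (DMEM, 10% FBS, phenol-red free) ran from lowest to highest compound concentration; after 72 h at 37 °C viability was read luminescently and curves fitted.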
# MCF10A rereplic: inducers of DNA re-replication in MCF 10A breast cells | MCF 10A DNA re-replication, Hoechst nuclear intensity, 48 h | Potency, µM (titrated, usually from 46.1 µM), for the others: at the top dose activity, positive = re-replication, hits mostly activators | 350,000 tested, 2.9% active | AID 624296; note: % of control where 0% means no effect; nearly all actives have a fitted effect of over 50% in size
# Gal4-VP16 FLuc: Gal4-VP16 reporter inhibition counter-screen; 310,000 tested, 3.5% active; Potency, µM (series often up to 53.6 µM), without a hit: at the highest dose activity, negative = inhibition, hits mostly inhibitors; Drosophila S2 Gal4-VP16 UAS-luciferase, luminescence, 20 h;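 note: Gal4-VP16 expression switched on by copper sulfate through the metallothionein promoter; % is set by controls: 0 for no effect and ±100 for the full control effect; nearly all actives have a fitted effect of over 50% in size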
# * marks the source's active call; other numbers are inactive results; i = inactive; ? = inconclusive; · = not tested or not shown; [ ] = another dose, or the depositor's remark. Calls come from the whole dose curve; as a rule, active = well fitted curve in the direction sought with a large enough effect; inconclusive = small, poorly fitted or top-dose-only effect, or another doubt; inactive = no such curve, though single readings can be large; an effect the other way counts as inactive or inconclusive. Potency is the fitted concentration of half-maximal effect.
SMILES,KB-V1 cytotox,RORg inh,SW480 rereplic,KB-3-1 cytotox,MCF10A rereplic,Gal4-VP16 FLuc
Cc1nn(C)c(C(=O)Sc2cccc(Cl)c2)c1[N+](=O)[O-],i,-9%,?,i,18µM*,-4%
Cc1cc(C(=O)COC(=O)c2ccc3c(c2)NC(=O)CS3)c(C)n1CC1CCCO1 (centres undefined),12µM*,-29%,?,i,?,4%
CCc1nn2c(-c3ccccc3OC)ccnc2c1-c1ccc(F)cc1,i,·,·,i,·,·
CNC(=S)Nc1cc2oc3ccccc3c2cc1OC,i,7.9µM*,-1%,i,1%,13µM*
Cc1cccc(-n2cc(CN3CCN(Cc4nccn4C)CC3)c(-c3cccc(F)c3)n2)c1,i,11µM*,1%,i,-9%,?
CCn1c(NC(=O)c2cccs2)nc2ccccc21,?,0.71µM*,-5%,?,-1%,1.1µM*
Cc1cccc(CNC(=O)c2cccc(NC(=O)N3CCSc4ncccc43)c2)c1,i,·,·,i,·,·
CCOC(=O)CSc1nnc(-c2ccc(OC)cc2OC)o1,i,8.9µM*,4%,i,?,?
CSc1ccc(/C=C/C(=O)c2ccc(NC(=O)Cc3ccccc3)cc2)cc1,?,?,18µM*,i,?,9%
O=C(CSc1nc(-c2ccccc2)cc(C(F)(F)F)n1)NCc1ccco1,?,-29%,0%,?,?,-9%
Cc1cc(C)c(S(=O)(=O)N2CCN(S(=O)(=O)N3CCOCC3)CC2)c(C)c1,?,13%,-6%,i,1%,0%
COc1ccc2c(C)c(CCC(=O)NCCc3ccccc3OC)c(=O)oc2c1,?,·,·,i,·,·
COC(=O)c1ccc(NC(=O)CN2CCCN(Cc3ccc(Cl)cc3)S2(=O)=O)cc1,i,·,·,i,·,·
CN(Cc1ccccc1)C(=O)[C@@H]1CCCN1C(=O)[C@@H]1CCCN1C(=O)OC(C)(C)C,i,·,·,i,·,·
CCCCN(C(=O)c1cccc(S(=O)(=O)N2CCN(C)CC2)c1)c1c(N)n(CCC)c(=O)[nH]c1=O,i,·,0%,i,-1%,·
COc1ccccc1/C=C/C(=O)c1cc(Br)ccc1OC(=O)c1ccco1,?,·,?,?,10µM*,·
CN(C)c1ccc(/C=C/c2ccnc3c2ccc2c(/C=C/c4ccc(N(C)C)cc4)ccnc23)cc1,i,·,·,?,·,·
Cc1ccc(Nc2nc3ccccc3nc2Nc2c(C)n(C)n(-c3ccccc3)c2=O)cc1,?,3%,-4%,i,1.8µM*,-2%
CC1=C(C(=O)N(C)C)C(c2cccc(Cl)c2)NC(=O)N1 (centres undefined),i,11µM*,-10%,i,?,-2%
COc1ccc(NC(=O)CSc2nnc(-c3ccc(C)cc3)o2)cc1,i,·,·,i,·,·
COc1ccc(C[C@@H]2c3cc(OC)c(OC)cc3CC[N@+]2(C)CCC(=O)OCCCCCOC(=O)CC[N@@+]2(C)CCc3cc(OC)c(OC)cc3[C@H]2Cc2ccc(OC)c(OC)c2)cc1OC,·,16%[2.98 µM],8%[20.6 µM],·,0%[20.6 µM],-3%[17 µM]
CN(C)c1ccc(/C=C/c2nc3ccccc3c(=O)n2CCO)cc1,i,15%,?,i,16µM*,-7%
O=C(Nc1ccc2c(c1)C(=O)N(c1ccccc1)C2=O)c1cccs1,i,-8%,14%,i,?,10%
O=C(NCc1ccccn1)[C@@H]1CCCN1C(=O)[C@@H]1CCCN1C(=O)c1ccc(Cl)cc1,i,·,·,i,·,·
CCCn1c(N)c(N(CCOC)C(=O)c2cccc(S(=O)(=O)N3CCCc4ccccc43)c2)c(=O)[nH]c1=O,i,·,0%,?,-2%,·
SMILES,KB-V1 cytotox,RORg inh,SW480 rereplic,KB-3-1 cytotox,MCF10A rereplic,Gal4-VP16 FLuc
Cn1c(=O)c2c(ncn2Cc2ccccc2)n(C)c1=O,?,-36%,9%,i,?,17%
N#Cc1ccccc1Cn1c(SCC(=O)NCc2ccccc2)nc2ccccc21,i,·,·,i,·,·
Cc1ccccc1OCCn1c(-c2ccc(Cl)cc2)nc2ccccc2c1=O,?,·,·,i,·,·
c1csc(CNc2ncncc2-c2ccoc2)c1,·,17%,·,·,·,-3%
CCC(=O)Nc1cc(-c2cccc(C)c2)nn1-c1ccccc1,i,·,·,i,·,·
CC(C)(C)OC(=O)N1CCC(c2c(C(=O)N3CCN(C(=O)c4ccco4)CC3)cnn2-c2ccccc2)CC1,i,·,·,i,·,·
COc1ccc(-c2c(C#N)c(SCC(=O)Nc3ccc(C)cc3)nc(C)c2C(=O)Nc2ccccc2)cc1,i,·,·,i,·,·
O=C(Nc1ccc(O)cc1)N1CCOCC1,i,3%,0%,i,1%,-7%
Cc1cc(Cl)ccc1C(O)c1ncc(-c2ccc(C(F)(F)F)cc2)[nH]1 (centres undefined),i,·,·,i,·,·
CCC(C)c1ccccc1N1CC(C(=O)N(C)CC(=O)Nc2cccc(F)c2)CC1=O (centres undefined),i,·,?,i,-19%,·
O=C(c1ccco1)N1CCC(n2nnc3ccccc32)CC1,13µM*,27%,-4%,i,6%,18%
NC(=O)CSc1nc2c(oc3ccccc32)c(=O)n1-c1ccccc1F,i,·,·,i,·,·
C=C(C)C1CC=C(C)/C(=N\NC(=S)Nc2ccc(C)cc2)C1 (centres undefined),16µM*,1.1µM*,?,?,?,4.5µM*
CCN(CC)CCn1c(=S)[nH]c2ccc(Br)cc2c1=O,i,11µM*,-28%,i,-1%,13µM*
O=C1C=C(c2ccc(CO)cc2)C[C@@H](c2ccc3c(c2)OCO3)C1,i,·,-21%,i,0.58µM*,·
O=C1C=C(Nc2ccccc2O)c2ccccc2C1=O,21µM*,?,6.5µM*,18µM*,?,10µM*
O=C(NC(=S)N1CCN(c2nc(-c3ccccc3)cs2)CC1)c1cncc(Br)c1,?,0.22µM*,16µM*,?,21µM*,0.22µM*
COCCCNC(=S)N1CCN(C(c2ccccc2)c2ccccc2)CC1,?,16µM*,-6%,i,4%,?
O=C(CCC(=O)OCC(=O)c1ccc(Cl)cc1Cl)Nc1cccc2cccnc12,i,20%,2%[9.22 µM],i,1%,-17%
